Reference: PubChem BioAssay (EPA / NIEHS)
Results filed as inconclusive are left out. A structure can be active in one record and inactive in another. The source made the active and inactive calls. Rule for the calls: active = hit-call score of the fitted dose curve at least 0.9, where 1 is the maximum; inconclusive = response in the unintended direction; inactive = score below 0.9.

Assay: CCTE_Mundy_HCI_iCellGluta_NOG_NeuriteLength: CCTE's Neurite Outgrowth Assay in iCellGluta cells for Neurite Length, Mundy Lab (AID 2284318)
Method: CCTE_Mundy_HCI_iCellGluta_NOG is a multiplexed, cell-based-readout assay that uses iCell GlutaNeurons from FUJIFILM Cellular Dynamics, Inc. (FCDI), human glutamatergic enriched neurons derived from induced pluripotent stem (iPS) cells, with measurements taken at 50.33 hours after chemical dosing in a microplate: 96-well plate.CCTE_Mundy_HCI_iCellGluta_NOG_NeuriteLength is one of four components of the CCTE_Mundy_HCI_iCellGluta_NOG assay. It measures neurite outgrowth related to neurite length using High Content Imaging of fluorescently labelled markers.Data from the assay component CCTE_Mundy_HCI_iCellGluta_NOG_NeuriteLength was analyzed at the endpoint CCTE_Mundy_HCI_iCellGluta_NOG_NeuriteLength in the positive analysis fitting direction relative to DMSO as the negative control and baseline of activity. Using a type of morphology reporter, loss-of-signal activity can be used to understand developmental effects.
Exposure starts 2 hours post-plating by adding 10 ul of the working solution to 90 ul of media in the wells for a 1/10 dilution. Forty-eight hours after chemical treatment cells are fixed by direct addition of 100 ul of warm (37C) Dulbecco's phosphate buffered saline (DPBS) fixative solution containing 8% paraformaldehyde, 8% sucrose, and 0.1% of 3 mg/ml Hoechst 33342 into each well. Primary antibodies are prepared by dilution in Immunocytochemical Staining Buffer (ISB), 10X Dulbecco's PBS, 0.1% Saponin, 5% Bovine Serum Albumin, 0.5% NaN3 (Sodium Azide) and betaIII-tubulin (rabbit anti-betaIII-tubulin, 1:800) followed by Alexa Fluor-488 secondary (1:500) to label neuronal cell bodies and neurites. A Cellomics ArrayScan VTi HCS Reader is used for automated image acquisition and analysis of neurite outgrowth.

Row | Structure (SMILES) | outcome | AC50
1 | O=C(O)C(F)(F)C(F)(F)C(F)(F)C(F)(F)C(F)(F)C(F)(F)C(F)(F)F | inactive | –
2 | COP(=S)(OC)Oc1ccc([N+](=O)[O-])cc1 | – | 21.6 µM (active)
3 | CCC(C)(C)C(=O)OC1=C(c2ccc(Cl)cc2Cl)C(=O)OC12CCCCC2 | – | 21.9 µM (active)
4 | O=C(O)COc1ccc(Cl)cc1Cl | inactive | –
5 | O=S1OCC2C(CO1)C1(Cl)C(Cl)=C(Cl)C2(Cl)C1(Cl)Cl (centres undefined) | – | 8.78 µM (active)
6 | O=[N+]([O-])/N=C1\NCCN1Cc1ccc(Cl)nc1 | – | 15 µM (active)
7 | COP(=O)(OC)OC=C(Cl)Cl | – | 12.9 µM (active)
8 | CC1(C)C(C=C(Cl)Cl)C1C(=O)OC(C#N)c1ccc(F)c(Oc2ccccc2)c1 (centres undefined) | inactive | 9.9 µM (active)
9 | CC(C)N(C(=O)COc1nnc(C(F)(F)F)s1)c1ccc(F)cc1 | inactive | –
10 | O=S(=O)(O)C(F)(F)C(F)(F)C(F)(F)C(F)(F)C(F)(F)C(F)(F)C(F)(F)C(F)(F)F | inactive | –
11 | CC[C@H](C)[C@H]1O[C@]2(C=C[C@@H]1C)C[C@@H]1C[C@@H](C/C=C(\C)[C@@H](O[C@H]3C[C@H](OC)[C@@H](O[C@H]4C[C@H](OC)[C@@H](O)[C@H](C)O4)[C@H](C)O3)[C@@H](C)/C=C/C=C3\CO[C@@H]4[C@H](O)C(C)=C[C@@H](C(=O)O1)[C@]34O)O2 (tested in a mixture with another compound) | – | 3.44 µM (active)
12 | CNC(=O)CSP(=S)(OC)OC | inactive | –
13 | CC1(c2ccc(Oc3ccccc3)cc2)OC(=O)N(Nc2ccccc2)C1=O (centres undefined) | inactive | –
